Measurements reported in PubChem BioAssay (NCI).
“And” between values parts separate entries of the source, which are not always exact repeats. Identical values can stand only once. About 83,000 compounds went through this panel and 20% of them were active in at least one assay; those are over-represented in the sample as a whole.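 The test compound was applied at a single concentration to cells in 96-well plates for 48 hours, and percent growth was recorded.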 Unmarked numbers belong to inactive results. The source made the active and inactive calls. How the source made its calls: active means growth percent below 10; inactive means the rest.

Assays:
Assay in all cases: NCI-60 one-dose screen, 48 h (100 = growth as untreated, 0 = no growth, -100 = all killed)
Settings in all cases: 10 µM unless noted
DU-145 prostate = test system: DU-145 prostate
K-562 leukemia = test system: K-562 leukemia
MALME-3M melanoma = test system: MALME-3M melanoma
MDA-MB-231 breast = test system: MDA-MB-231 breast
RXF 393 renal = test system: RXF 393 renal
SF-268 CNS = test system: SF-268 CNS
SF-295 CNS = test system: SF-295 CNS
SF-539 CNS = test system: SF-539 CNS
UACC-257 melanoma = test system: UACC-257 melanoma
M14 melanoma = test system: M14 melanoma
HCT-15 colon = test system: HCT-15 colon
HT29 colon = test system: HT29 colon
SNB-75 CNS = test system: SNB-75 CNS
SNB-19 CNS = test system: SNB-19 CNS
U251 CNS = test system: U251 CNS
SK-MEL-5 melanoma = test system: SK-MEL-5 melanoma
UACC-62 melanoma = test system: UACC-62 melanoma
LOX IMVI melanoma = test system: LOX IMVI melanoma
SK-MEL-28 melanoma = test system: SK-MEL-28 melanoma
PC-3 prostate = test system: PC-3 prostate

Structure (SMILES) | growth (DU-145 prostate) | growth (K-562 leukemia) | growth (MALME-3M melanoma) | growth (MDA-MB-231 breast) | growth (RXF 393 renal) | growth (SF-268 CNS) | growth (SF-295 CNS) | growth (SF-539 CNS) | growth (UACC-257 melanoma) | growth (M14 melanoma) | growth (HCT-15 colon) | growth (HT29 colon) | growth (SNB-75 CNS) | growth (SNB-19 CNS) | growth (U251 CNS) | growth (SK-MEL-5 melanoma) | growth (UACC-62 melanoma) | growth (LOX IMVI melanoma) | growth (SK-MEL-28 melanoma) | growth (PC-3 prostate)
CC[C@H](C)[C@H]1O[C@]2(C=C[C@@H]1C)C[C@@H]1C[C@@H](C/C=C(\C)[C@@H](O[C@H]3C[C@H](OC)[C@@H](O[C@H]4C[C@H](OC)[C@@H](NC)[C@H](C)O4)[C@H](C)O3)[C@@H](C)/C=C/C=C3\CO[C@@H]4[C@H](O)C(C)=C[C@@H](C(=O)O1)[C@]34O)O2 | -85.2% (active) | -41.4% (active) | -67.2% (active) | -71.9% (active) | -88.4% (active) | -56% (active) | -65.6% (active) | -79.7% (active) | -56.7% (active) | -68.6% (active) | -70.2% (active) | -64.3% (active) | -72.7% (active) | 13.7% | -88.7% (active) | -95.5% (active) | -53.1% (active) | -92.3% (active) | -79.2% (active) | –
CC[C@H](C)[C@H](NC(=O)[C@H]1CCCCN1C)C(=O)N(C)[C@H](C(=O)NC12CC(C(=O)N[C@@H](Cc3ccccc3)C[C@H](C)C(=O)OC)(C1)C2)C(C)C | 105% | 98.2% | 106% | 110% | 108% | 90.2% | 102% | 100% | 102% | 101% | 101% | 87.3% | 92.7% | 100% | – | 101% | 102% | 92.1% | 110% | 100%
Cn1cc(-c2csc(-c3cn(CCCCN4CCOCC4)c4ccc(F)cc34)n2)c2cccnc21 | 100% | -49.7% (active) | -60.3% (active) | 35.2% | 16.3% | 63% | 50.8% | 69.7% | -45.1% (active) | -53.9% (active) | 61.7% | -64% (active) | 61.9% | 88.2% | 67.3% | – | 22.8% | 67.6% | -87.1% (active) | –
CC/C(=C(\c1ccc(OCCN2CCOCC2)cc1)c1ccc(OC(=O)Cc2ccccc2)cc1)c1ccc(Cl)cc1 | 101% | 82.4% | 95.1% | 109% | 114% | 94.1% | 99.4% | 105% | 107% | 102% | 112% | 95.1% | 114% | 99.6% | – | 107% | 99.7% | 99% | 101% | 95.3%
C[C@]12CC[C@H]3[C@@H](CC=C4c5nc(-c6ccc(Br)cc6)sc5CC[C@@]43C)[C@@H]1CC[C@@H]2O | 108% | 76.7% | 103% | 89.5% | 3.87% (active) | 90.2% | 63.5% | 9.53% (active) | 114% | 90.5% | 89.1% | 109% | 78.4% | 84.4% | 63.4% | 97.1% | – | 90% | – | –
ClC1OC(Cl)(Cl)C(Cl)(Cl)OC1(Cl)Cl (centres undefined) | 114% | 98.1% | 97.5% | 105% | 110% | 108% | 109% | 91% | 99.5% | 98.1% | 106% | 103% | 88.3% | 112% | – | 100% | 104% | 108% | 106% | 104%
COCC1OC2OC3C(COC)OC(OC4C(COC)OC(OC5C(COC)OC(OC6C(COC)OC(OC7C(COC)OC(OC8C(COC)OC(OC1C(O)C2O)C(O)C8O)C(O)C7O)C(O)C6O)C(O)C5O)C(O)C4O)C(O)C3O (centres undefined) (tested in a mixture with another compound) | 113% | 99.5% | 127% | 115% | 129% | 105% | 111% | 111% | 117% | 105% | 103% | 109% | 86.1% | 110% | 105% | – | 107% | 102% | 112% | –
Cc1cc(N(CCCl)CCCl)ccc1C=Nc1ccc(-c2csc(-c3ccccc3)n2)cc1 | 68.3% | 80.4% | 115% | 90.3% | 90.1% | 66.7% | 66.2% | 74.4% | 86.5% | 92.6% | 103% | 112% | 84.6% | 79.4% | 85% | 80.8% | 58.8% | 80.2% | 105% | –
Cc1c2ccncc2c(C)c2c1[nH]c1ccccc12 | -97.8% (active) | 3.9% (active) | -77.8% (active) | -68.9% (active) | -87.3% (active) | -77.1% (active) | -84.7% (active) | -93.6% (active) | -62.1% (active) | -89.9% (active) | -40.3% (active) | 2% (active) | -89% (active) | -84.8% (active) | -82.2% (active) | – | 56.5% | -77.6% (active) | – | –
C#COc1cccc(Nc2ncnc3cc(NC(=O)CF)ccc23)c1 | 76.1% [6.25 µM] | 7.01% [6.25 µM] (active) | 60.9% [6.25 µM] | 50.9% [6.25 µM] | 84.4% [6.25 µM] | 51.8% [6.25 µM] | 29.9% [6.25 µM] | 29.3% [6.25 µM] | 40.4% [6.25 µM] | 18.7% [6.25 µM] | 28.6% [6.25 µM] | 4.41% [6.25 µM] (active) | 48.2% [6.25 µM] | 33.7% [6.25 µM] | 23.1% [6.25 µM] | 36.2% [6.25 µM] | 26.4% [6.25 µM] | 36.8% [6.25 µM] | 60.4% [6.25 µM] | –
CC[PH+](CC)CC.O=COC1OC([S-])C(OC=O)C(OC=O)C1OC=O.[Au+] (centres undefined) | -43.7% (active) | -6.71% (active) | -92.1% (active) | -76.3% (active) | -91% (active) | -78.5% (active) | -16.3% (active) | -99.2% (active) | -83.6% (active) | -63.1% (active) | -74.9% (active) | -54% (active) | -24.2% (active) | -99.1% (active) | -99.5% (active) | – | -99% (active) | -89.4% (active) | -92.1% (active) | –
CCCCCCCCCCCCCCCCCC1OCC(COC(=O)O[C@@H](C(=O)O[C@H]2C[C@@]3(O)[C@@H](OC(=O)c4ccccc4)[C@@H]4[C@]5(OC(C)=O)CO[C@@H]5C[C@H](O)[C@@]4(C)C(=O)[C@H](OC(C)=O)C(=C2C)C3(C)C)[C@@H](NC(=O)c2ccccc2)c2ccccc2)O1 (some centres undefined) | 44.4% | 18.8% | 59.3% | 81.8% | 28.1% | 59.1% | 48.4% | 51.2% | 69.8% | 37.8% | 99.4% | 5.3% (active) | 37.7% | 49.1% | – | 60.4% | 43.1% | 37.5% | 58.4% | 39.9%
O=[N+]([O-])c1ccc2scc3c4ccccc4nc-3c2c1 | -7.89% (active) | 3.96% (active) | -45% (active) | -76.1% (active) | -96.8% (active) | -0.718% (active) | 84.7% | -45% (active) | -59.9% (active) | -54.8% (active) | -36.7% (active) | -47% (active) | -42% (active) | 46.7% | – | 8.28% (active) | -61% (active) | -87.1% (active) | -56.1% (active) | -53.4% (active)
O=C(O)C1C(C(=O)O)C2(Cl)C(Cl)=C(Cl)C1(Cl)C2(Cl)Cl (centres undefined) | 107% and 120% | 113% and 115% | 104% and 102% | 111% and 102% | 103% and 130% | 105% and 106% | 101% and 113% | 88.5% | 102% and 104% | 102% and 109% | 105% and 106% | 103% | 82.3% and 93.7% | 124% and 100% | – | 104% and 116% | 104% and 102% | 107% and 98.1% | 108% | 91.7% and 101%
